# Test results as given in ChEMBL document CHEMBL1961873, “Compounds: GSK PKIS; Assays: Nanosyn kinase panel” (2012).
# Where “and” joins values, the source holds several entries; their conditions need not be identical. Equal values may be shown once.
# Experiments:
# [1] = target: Protein kinase C gamma type (Homo sapiens) (UniProt P05129); conditions: at 1 µM;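 also: each value is an averaged percent inhibition of the enzyme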
# [2] = target: T1, Protein kinase C iota type (Homo sapiens) (UniProt P41743); conditions: at 0.1 µM
# T1 sequence (whole entry): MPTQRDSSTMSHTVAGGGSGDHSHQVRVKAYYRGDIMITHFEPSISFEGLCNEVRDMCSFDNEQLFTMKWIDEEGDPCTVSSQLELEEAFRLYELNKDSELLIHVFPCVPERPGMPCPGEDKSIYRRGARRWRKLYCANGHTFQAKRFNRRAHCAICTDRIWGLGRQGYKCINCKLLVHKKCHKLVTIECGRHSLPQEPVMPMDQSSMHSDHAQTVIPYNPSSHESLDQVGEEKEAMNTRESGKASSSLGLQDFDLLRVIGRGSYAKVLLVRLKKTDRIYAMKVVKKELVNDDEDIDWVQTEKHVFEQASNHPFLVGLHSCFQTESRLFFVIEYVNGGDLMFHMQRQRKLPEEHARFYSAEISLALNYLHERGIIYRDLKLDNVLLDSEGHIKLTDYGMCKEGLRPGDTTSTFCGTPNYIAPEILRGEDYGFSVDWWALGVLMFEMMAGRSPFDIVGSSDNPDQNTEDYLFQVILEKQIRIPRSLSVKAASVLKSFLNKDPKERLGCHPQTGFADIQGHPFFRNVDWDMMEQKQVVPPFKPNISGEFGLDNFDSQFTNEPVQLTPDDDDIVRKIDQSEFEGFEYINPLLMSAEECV
# [3] = target: T1, Protein kinase C iota type (Homo sapiens); conditions: at 1 µM
# [4] = target: Protein kinase C theta type (Homo sapiens) (UniProt Q04759); conditions: at 0.1 µM
# [5] = target: Protein kinase C theta type (Homo sapiens) (UniProt Q04759); conditions: at 1 µM
# [6] = target: Protein kinase C beta type (Homo sapiens) (UniProt P05771); conditions: at 0.1 µM
# [7] = target: Protein kinase C beta type (Homo sapiens) (UniProt P05771); conditions: at 1 µM
# [8] = target: T2, Serine/threonine-protein kinase D1 (Homo sapiens) (UniProt Q15139); conditions: at 0.1 µM
# T2 sequence (whole entry): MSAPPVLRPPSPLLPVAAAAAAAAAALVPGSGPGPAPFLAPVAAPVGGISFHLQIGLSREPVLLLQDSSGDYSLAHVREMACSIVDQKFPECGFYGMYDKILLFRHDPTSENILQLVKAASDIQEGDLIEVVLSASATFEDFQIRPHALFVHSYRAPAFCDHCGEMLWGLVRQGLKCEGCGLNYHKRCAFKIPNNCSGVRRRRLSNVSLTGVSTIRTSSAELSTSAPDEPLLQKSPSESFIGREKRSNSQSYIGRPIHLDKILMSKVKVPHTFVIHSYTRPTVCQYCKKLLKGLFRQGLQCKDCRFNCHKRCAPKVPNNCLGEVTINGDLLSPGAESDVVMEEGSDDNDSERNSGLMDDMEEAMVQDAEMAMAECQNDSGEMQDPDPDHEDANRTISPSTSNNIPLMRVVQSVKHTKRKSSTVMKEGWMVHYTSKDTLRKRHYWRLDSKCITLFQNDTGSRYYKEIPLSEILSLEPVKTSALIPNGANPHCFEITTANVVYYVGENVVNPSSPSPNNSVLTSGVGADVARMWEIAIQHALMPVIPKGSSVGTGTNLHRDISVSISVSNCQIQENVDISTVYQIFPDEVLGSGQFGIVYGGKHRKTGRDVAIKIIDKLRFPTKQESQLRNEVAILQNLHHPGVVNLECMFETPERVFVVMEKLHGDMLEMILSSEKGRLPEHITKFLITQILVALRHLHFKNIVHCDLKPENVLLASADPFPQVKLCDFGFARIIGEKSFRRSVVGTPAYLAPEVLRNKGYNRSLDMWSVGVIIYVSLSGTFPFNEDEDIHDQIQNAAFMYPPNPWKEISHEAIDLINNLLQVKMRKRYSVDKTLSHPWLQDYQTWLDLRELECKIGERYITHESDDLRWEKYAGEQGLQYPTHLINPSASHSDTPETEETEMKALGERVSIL
# [9] = target: T2, Serine/threonine-protein kinase D1 (Homo sapiens); conditions: at 1 µM
# [10] = target: T3, Serine/threonine-protein kinase D2 (Homo sapiens) (UniProt Q9BZL6); conditions: at 0.1 µM
# T3 sequence (whole entry): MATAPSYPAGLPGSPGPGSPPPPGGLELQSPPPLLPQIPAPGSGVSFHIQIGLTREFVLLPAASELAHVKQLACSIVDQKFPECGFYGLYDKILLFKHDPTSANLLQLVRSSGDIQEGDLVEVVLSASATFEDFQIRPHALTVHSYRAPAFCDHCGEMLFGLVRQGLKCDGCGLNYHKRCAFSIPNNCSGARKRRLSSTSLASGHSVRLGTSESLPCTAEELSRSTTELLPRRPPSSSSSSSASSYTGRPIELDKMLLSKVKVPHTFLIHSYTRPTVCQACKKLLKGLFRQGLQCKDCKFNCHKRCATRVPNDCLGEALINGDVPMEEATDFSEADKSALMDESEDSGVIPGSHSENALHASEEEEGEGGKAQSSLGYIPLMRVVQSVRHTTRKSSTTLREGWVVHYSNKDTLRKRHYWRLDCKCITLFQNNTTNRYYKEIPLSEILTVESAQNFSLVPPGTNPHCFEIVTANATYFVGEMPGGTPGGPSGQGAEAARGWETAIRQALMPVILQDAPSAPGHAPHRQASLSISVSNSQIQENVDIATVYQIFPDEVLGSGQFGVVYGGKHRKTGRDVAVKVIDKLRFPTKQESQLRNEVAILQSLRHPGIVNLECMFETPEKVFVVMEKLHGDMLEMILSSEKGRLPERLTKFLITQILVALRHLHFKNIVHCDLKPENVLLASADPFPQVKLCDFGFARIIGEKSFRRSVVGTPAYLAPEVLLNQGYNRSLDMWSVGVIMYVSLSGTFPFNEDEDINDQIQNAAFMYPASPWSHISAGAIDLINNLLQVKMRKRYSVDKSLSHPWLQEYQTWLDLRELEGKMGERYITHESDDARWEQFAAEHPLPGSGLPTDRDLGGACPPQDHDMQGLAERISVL
# [11] = target: T3, Serine/threonine-protein kinase D2 (Homo sapiens); conditions: at 1 µM
# [12] = target: T4, Serine/threonine-protein kinase D3 (Homo sapiens) (UniProt O94806); conditions: at 0.1 µM
# T4 sequence (whole entry): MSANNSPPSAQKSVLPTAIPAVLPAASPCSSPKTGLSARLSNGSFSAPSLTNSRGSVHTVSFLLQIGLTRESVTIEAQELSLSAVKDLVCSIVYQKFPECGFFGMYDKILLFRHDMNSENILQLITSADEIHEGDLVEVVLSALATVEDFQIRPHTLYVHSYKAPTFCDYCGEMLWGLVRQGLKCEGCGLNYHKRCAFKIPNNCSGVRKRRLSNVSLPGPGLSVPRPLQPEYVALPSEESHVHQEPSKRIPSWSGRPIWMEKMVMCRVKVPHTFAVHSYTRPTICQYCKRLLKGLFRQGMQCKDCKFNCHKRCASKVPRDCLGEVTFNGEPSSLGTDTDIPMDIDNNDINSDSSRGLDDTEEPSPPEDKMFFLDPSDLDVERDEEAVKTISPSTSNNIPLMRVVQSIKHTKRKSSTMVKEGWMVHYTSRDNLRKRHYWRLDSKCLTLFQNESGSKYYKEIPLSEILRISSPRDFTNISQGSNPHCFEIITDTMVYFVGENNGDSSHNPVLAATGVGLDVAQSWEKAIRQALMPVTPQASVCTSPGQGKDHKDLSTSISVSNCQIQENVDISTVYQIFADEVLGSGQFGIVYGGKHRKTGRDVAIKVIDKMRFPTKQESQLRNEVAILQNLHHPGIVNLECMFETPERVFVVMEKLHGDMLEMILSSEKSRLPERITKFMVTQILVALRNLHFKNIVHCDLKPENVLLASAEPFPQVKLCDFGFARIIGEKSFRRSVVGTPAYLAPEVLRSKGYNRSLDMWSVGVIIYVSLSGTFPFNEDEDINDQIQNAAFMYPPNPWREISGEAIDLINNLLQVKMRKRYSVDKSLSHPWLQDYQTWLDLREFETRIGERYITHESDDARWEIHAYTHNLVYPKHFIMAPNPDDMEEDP
# [13] = target: T4, Serine/threonine-protein kinase D3 (Homo sapiens); conditions: at 1 µM
# [14] = target: T5, cGMP-dependent protein kinase 1 (Homo sapiens) (UniProt Q13976); conditions: at 0.1 µM
# T5 sequence (whole entry): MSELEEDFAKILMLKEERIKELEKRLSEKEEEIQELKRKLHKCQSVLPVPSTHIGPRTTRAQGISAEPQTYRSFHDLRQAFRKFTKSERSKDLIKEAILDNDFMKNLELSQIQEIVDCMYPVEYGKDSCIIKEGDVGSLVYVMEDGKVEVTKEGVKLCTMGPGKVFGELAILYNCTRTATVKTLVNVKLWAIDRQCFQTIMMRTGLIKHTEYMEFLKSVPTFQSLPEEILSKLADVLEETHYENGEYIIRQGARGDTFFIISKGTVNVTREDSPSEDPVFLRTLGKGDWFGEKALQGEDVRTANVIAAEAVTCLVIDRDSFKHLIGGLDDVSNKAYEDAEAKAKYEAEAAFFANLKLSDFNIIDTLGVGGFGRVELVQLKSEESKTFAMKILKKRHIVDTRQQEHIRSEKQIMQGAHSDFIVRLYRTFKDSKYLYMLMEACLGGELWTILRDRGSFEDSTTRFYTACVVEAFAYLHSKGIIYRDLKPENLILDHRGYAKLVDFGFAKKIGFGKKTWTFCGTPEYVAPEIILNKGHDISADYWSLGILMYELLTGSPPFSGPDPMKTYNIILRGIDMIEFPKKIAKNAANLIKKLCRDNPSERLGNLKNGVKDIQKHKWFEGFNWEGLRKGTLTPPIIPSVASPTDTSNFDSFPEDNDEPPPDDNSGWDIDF
# [15] = target: T5, cGMP-dependent protein kinase 1 (Homo sapiens); conditions: at 1 µM
# [16] = target: T6, cGMP-dependent protein kinase 2 (Homo sapiens) (UniProt Q13237); conditions: at 0.1 µM
# T6 sequence (whole entry): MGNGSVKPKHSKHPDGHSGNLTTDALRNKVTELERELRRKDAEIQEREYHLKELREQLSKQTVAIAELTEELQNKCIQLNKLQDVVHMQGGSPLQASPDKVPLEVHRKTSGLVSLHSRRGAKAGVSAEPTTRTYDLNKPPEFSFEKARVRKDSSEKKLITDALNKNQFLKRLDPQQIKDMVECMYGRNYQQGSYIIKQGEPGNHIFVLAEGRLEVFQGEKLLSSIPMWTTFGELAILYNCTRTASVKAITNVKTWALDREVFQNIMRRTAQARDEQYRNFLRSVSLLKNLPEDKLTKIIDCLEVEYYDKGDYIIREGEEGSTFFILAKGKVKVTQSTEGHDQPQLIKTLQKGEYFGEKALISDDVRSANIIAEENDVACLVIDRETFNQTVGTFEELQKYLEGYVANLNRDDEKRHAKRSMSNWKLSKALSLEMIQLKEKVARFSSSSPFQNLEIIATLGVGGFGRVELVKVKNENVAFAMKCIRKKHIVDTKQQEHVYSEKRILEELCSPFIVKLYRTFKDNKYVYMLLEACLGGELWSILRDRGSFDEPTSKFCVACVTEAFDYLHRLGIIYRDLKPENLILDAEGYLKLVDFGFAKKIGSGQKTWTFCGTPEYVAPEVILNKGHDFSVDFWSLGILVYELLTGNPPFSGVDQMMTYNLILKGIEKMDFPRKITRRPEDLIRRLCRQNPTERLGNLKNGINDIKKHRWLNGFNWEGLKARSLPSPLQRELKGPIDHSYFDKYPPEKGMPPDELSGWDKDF
# [17] = target: T6, cGMP-dependent protein kinase 2 (Homo sapiens); conditions: at 1 µM
# [18] = target: T7, cAMP-dependent protein kinase catalytic subunit PRKX (Homo sapiens) (UniProt P51817); conditions: at 0.1 µM
# T7 sequence (whole entry): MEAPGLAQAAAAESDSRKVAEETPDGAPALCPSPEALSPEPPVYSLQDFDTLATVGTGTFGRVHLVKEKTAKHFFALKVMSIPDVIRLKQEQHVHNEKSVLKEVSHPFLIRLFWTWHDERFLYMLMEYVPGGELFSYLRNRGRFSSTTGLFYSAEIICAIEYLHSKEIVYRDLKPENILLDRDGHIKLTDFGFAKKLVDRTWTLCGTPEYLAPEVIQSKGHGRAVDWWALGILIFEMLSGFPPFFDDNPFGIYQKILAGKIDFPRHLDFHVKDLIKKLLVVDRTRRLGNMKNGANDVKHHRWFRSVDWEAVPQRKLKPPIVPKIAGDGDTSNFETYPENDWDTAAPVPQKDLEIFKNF
# [19] = target: T7, cAMP-dependent protein kinase catalytic subunit PRKX (Homo sapiens); conditions: at 1 µM
# [20] = target: Rho-associated protein kinase 1 (Homo sapiens) (UniProt Q13464); conditions: at 0.1 µM;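 also: values are mean percent inhibition of ROCK1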
# Chain of Rho-associated protein kinase 1 (Homo sapiens) (Q13464 2-1354 limits assumed): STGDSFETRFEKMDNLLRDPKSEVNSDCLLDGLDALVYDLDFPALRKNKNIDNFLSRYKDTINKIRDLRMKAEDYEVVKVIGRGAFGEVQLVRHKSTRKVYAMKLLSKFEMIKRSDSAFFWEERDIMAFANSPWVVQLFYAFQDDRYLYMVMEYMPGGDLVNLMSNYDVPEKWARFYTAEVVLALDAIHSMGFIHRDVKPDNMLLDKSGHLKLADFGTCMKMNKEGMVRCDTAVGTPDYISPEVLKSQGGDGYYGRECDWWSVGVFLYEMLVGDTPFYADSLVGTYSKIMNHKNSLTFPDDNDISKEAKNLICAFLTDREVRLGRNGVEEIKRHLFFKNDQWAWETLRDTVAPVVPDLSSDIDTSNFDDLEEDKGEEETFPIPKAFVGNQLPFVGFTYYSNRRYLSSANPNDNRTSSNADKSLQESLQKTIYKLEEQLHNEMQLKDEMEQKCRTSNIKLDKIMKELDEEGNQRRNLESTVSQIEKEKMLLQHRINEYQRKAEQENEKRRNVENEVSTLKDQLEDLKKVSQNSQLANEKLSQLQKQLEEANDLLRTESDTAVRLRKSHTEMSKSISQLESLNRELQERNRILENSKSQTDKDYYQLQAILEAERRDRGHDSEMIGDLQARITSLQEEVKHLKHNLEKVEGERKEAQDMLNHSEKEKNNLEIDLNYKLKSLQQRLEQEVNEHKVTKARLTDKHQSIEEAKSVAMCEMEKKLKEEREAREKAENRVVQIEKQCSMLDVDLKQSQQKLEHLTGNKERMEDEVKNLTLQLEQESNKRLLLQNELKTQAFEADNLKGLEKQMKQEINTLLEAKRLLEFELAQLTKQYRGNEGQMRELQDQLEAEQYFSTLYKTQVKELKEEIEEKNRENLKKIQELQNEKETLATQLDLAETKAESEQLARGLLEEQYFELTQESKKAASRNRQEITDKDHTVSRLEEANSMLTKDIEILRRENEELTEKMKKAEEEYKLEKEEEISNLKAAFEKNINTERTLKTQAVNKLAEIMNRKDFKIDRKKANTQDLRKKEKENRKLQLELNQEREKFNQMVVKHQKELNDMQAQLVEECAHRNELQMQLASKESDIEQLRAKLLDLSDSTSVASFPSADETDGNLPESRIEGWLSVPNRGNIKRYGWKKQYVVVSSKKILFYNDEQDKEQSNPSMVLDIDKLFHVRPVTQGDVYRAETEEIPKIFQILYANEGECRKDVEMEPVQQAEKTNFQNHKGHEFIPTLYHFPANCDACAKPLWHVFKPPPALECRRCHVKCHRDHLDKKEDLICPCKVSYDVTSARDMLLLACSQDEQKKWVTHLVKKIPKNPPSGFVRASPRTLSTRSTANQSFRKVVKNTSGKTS
# Chain of Protein kinase C theta type (Homo sapiens) (Q04759 whole entry, looked up): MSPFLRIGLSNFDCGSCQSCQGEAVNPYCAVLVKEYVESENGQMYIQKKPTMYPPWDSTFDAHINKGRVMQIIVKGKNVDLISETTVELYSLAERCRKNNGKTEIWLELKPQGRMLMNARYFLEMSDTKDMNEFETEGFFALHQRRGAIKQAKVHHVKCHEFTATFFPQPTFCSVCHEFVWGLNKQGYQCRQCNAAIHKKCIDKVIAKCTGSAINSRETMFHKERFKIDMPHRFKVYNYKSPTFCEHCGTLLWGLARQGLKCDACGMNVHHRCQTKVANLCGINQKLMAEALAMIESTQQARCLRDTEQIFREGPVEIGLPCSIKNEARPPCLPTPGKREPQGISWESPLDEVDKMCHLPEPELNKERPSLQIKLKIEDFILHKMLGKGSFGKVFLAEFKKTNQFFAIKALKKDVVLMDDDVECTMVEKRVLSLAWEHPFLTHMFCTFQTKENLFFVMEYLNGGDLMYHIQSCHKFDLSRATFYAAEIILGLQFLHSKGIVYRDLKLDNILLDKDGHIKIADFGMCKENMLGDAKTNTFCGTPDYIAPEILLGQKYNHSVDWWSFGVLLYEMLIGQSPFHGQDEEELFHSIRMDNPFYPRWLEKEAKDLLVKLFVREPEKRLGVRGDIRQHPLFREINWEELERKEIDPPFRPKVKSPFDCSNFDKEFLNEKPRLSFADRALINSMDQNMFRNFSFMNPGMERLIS
# Chain of Protein kinase C beta type (Homo sapiens) (P05771 2-671 limits assumed): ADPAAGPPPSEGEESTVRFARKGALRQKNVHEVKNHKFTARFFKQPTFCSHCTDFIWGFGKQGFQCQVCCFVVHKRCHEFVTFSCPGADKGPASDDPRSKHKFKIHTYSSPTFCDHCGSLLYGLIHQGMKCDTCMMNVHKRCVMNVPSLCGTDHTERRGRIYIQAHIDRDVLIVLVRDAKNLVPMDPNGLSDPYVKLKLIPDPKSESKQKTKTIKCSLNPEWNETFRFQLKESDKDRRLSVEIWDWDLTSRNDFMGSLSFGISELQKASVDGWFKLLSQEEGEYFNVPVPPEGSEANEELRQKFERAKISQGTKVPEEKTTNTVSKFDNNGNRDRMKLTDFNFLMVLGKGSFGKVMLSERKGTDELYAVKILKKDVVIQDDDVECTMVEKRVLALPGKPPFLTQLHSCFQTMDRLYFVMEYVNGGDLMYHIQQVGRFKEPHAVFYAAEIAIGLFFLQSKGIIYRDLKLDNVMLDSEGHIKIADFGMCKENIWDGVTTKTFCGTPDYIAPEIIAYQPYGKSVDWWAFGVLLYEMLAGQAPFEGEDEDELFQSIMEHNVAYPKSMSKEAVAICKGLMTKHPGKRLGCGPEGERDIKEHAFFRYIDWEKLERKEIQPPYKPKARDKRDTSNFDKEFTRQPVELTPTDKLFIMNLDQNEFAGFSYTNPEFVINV
Compound,inhibition [1],inhibition [2],inhibition [3],inhibition [4],inhibition [5],inhibition [6],inhibition [7],inhibition [8],inhibition [9],inhibition [10],inhibition [11],inhibition [12],inhibition [13],inhibition [14],inhibition [15],inhibition [16],inhibition [17],inhibition [18],inhibition [19],inhibition [20]
Cc1cc(O)cc(C)c1/C=C/c1cncc(C(N)=O)c1,2.79%,0.54%,1.6%,1.21%,0.54%,1.28%,1.05%,2.25%,3.69%,2.04%,2.16%,3.14%,2.74%,2.79%,5.83%,0.33%,3.49%,1.71%,3.29%,2.2%
Nc1nccc(-c2c(-c3ccc(F)cc3)ncn2C2CCNCC2)n1,8.84% and 8.7%,-1.01% and 0.25%,0.48% and 1.35%,-1.64% and -0.14%,-0.41% and 0.45%,3.39% and 5.75%,28.4% and 33.6%,-0.71% and 3.19%,26.6% and 34.1%,-0.79% and 3.35%,29.1% and 38.3%,-2.12% and 2.32%,17.6% and 25.6%,-1.2% and -1.11%,-1.21% and 1.73%,-2.2% and 1.13%,3.3% and 1.57%,-1.45% and 1.45%,-1.91% and 2.45%,-0.99% and 1.19%
NS(=O)(=O)c1ccc(N/N=C2\C(=O)Nc3ccc(C(=O)NCc4ccncc4)cc32)cc1,6.61%,-9.87%,1.34%,3.98%,8.38%,1.7%,4.09%,3.88%,24.4%,6.54%,18.5%,4.33%,16.4%,5%,19.3%,5.42%,18.4%,6.16%,15.5%,0.63%
O=C(Nc1n[nH]c2nnc(-c3cccnc3)cc12)C1CC1,2.11%,-0.5%,-0.56%,-0.08%,0.79%,0.49%,3.21%,-0.5%,0.81%,-1.06%,0.68%,-0.7%,0.02%,-0.91%,0.14%,1.31%,7.32%,-0.34%,-0.33%,-0.21%
